Results taken from PubChem BioAssay (NCATS).
“And” between values parts separate entries of the source, which are not always exact repeats. Equal values may be shown once. Inconclusive results are not listed. The source made the active and inactive calls. Calls follow the shape of the dose curve; as a rule, active = well fitted curve in the direction sought with a large enough effect; inconclusive = small, poorly fitted or top-dose-only effect, or another doubt; inactive = no such curve, though single readings can be large; an effect the other way counts as inactive or inconclusive.

Columns and labels:
[1] = biological target: Cellular tumor antigen p53 (Homo sapiens) (UniProt P04637); assay: Primary qHTS for small molecule compounds that upregulate eGFP-tagged delta133p53alpha (in N-terminal) cells. (AID 2060322); conditions: NCI-H358 eGFP-delta133p53alpha fluorescence, 24 h; activation: hits give high values;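 also: cells pre-induced with doxycycline then dosed without doxycycline; series mostly up to about 56 µM; 0% = DMSO vehicle and 100% = reference activator; nearly all actives have a fitted effect of over 75% in size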
How it was run: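 NCI-H358 cells pre-induced 24 h with 10 ng/ml doxycycline for eGFP-delta133p53alpha, plated dox-free and exposed 24 h at 37C to titrated compounds. Fixed, Hoechst-stained; gated GFP peak intensity by laser scanning cytometry, normalized to DMSO (0%) and 57.5 uM 5-azacytidine (100%).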

[2] = biological target: Aldehyde dehydrogenase, mitochondrial (Homo sapiens) (UniProt P05091); assay: qHTS for Inhibitors of the Aldehyde Dehydrogenase Family (ALDH2) Primary screen (AID 2061308);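 also: plate controls were vehicle for no effect and reference inhibitor for full effect; nearly all actives have a fitted effect of over 55% in size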
[3] = biological target: Retinaldehyde dehydrogenase 3 (Homo sapiens) (UniProt P47895); assay: qHTS for Inhibitors of the Aldehyde Dehydrogenase Family (ALDH1A3) Primary screen (AID 2061315);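 also: plate controls were DMSO vehicle for no effect and reference inhibitor for full effect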

Sequence of Cellular tumor antigen p53 (Homo sapiens) (P04637 whole entry, looked up): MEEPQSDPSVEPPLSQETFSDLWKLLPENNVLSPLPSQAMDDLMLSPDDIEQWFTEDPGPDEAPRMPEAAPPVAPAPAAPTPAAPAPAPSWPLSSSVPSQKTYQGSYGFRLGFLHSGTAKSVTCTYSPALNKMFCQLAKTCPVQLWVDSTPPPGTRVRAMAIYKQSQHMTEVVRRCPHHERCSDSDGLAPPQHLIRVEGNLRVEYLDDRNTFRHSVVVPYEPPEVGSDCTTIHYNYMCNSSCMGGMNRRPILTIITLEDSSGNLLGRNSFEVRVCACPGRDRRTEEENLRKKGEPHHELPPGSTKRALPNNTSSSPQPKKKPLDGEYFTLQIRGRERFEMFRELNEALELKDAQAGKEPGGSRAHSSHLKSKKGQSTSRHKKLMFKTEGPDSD

COc1ccc(CN2CCN(C(c3ccc(F)cc3)c3ccc(F)cc3)CC2)c(OC)c1OC
inactive: activation [1] -1.69% and -6.68% | Potency [2] | Potency [3]

C=C1C(O)C(OC(=O)c2ccccc2)C2C(C)(C(=O)O)CCCC2(C)C1CC/C(C)=C\CO (centres undefined)
inactive: activation [1] 11.5% | Potency [2] | Potency [3]

CC(/C=C/C1=CC2=CC(=O)C(C)(O)C(O)C2=CO1)=C\C(C)CCO (centres undefined)
inactive: activation [1] 7.63% | Potency [2] | Potency [3]

COC1=CC(=O)O/C1=C(/OC)[C@@H]1O[C@H]1c1ccccc1
inactive: activation [1] -3.05% | Potency [2] | Potency [3]

CC[C@]1(O)CC2CN(CCc3c([nH]c4ccccc34)[C@@](C(=O)OC)(c3cc4c(cc3OC)N(C=O)[C@H]3[C@@](O)(C(=O)OC)[C@H](OC(C)=O)[C@]5(CC)C=CCN6CC[C@]43[C@@H]65)C2)C1 (some centres undefined)
inactive: activation [1] -0.333% | Potency [2] | Potency [3]

CC1=CC(=O)[C@]2(O[C@@H]3O[C@@H](C)[C@H](O)[C@@H](O)[C@H]3OC(=O)/C=C/c3ccccc3)C=CO[C@@H](O[C@@H]3O[C@H](CO)[C@@H](O)[C@H](O)[C@H]3O)[C@H]12
inactive: activation [1] 3.05% | Potency [2] | Potency [3]

Cn1cc(-c2ccc3nnc(Sc4ccc5nn(C)cc5c4)n3n2)cn1
inactive: activation [1] -4.46% | Potency [2] | Potency [3]

CC[C@H](C)[C@H](NC(=O)[C@H](Cc1ccc(O)cc1)NC(=O)[C@@H](N)C(C)C)C(=O)N[C@@H](Cc1cnc[nH]1)C(=O)N1CCC[C@H]1C(=O)N[C@@H](Cc1ccccc1)C(=O)O
inactive: activation [1] 0.333% | activity change, negative = inhibition [2] 0.0903% [at 5.59 µM] | activity change, negative = inhibition [3] 1.7% [at 5.59 µM]

OCC1=CC[C@@H]2C=CO[C@@H](O[C@@H]3O[C@H](CO)[C@@H](O)[C@H](O)[C@H]3O)[C@H]12
inactive: activation [1] -9.92% | Potency [2] | Potency [3]

CC1=CC(=O)CC(C)(CO)C1(O)/C=C/C(C)O[C@@H]1O[C@H](CO)[C@@H](O)[C@H](O)[C@H]1O (some centres undefined)
inactive: activation [1] -9.82% | Potency [2] | Potency [3]

C=CCc1ccc(OC(C)Cc2ccc(OC)c(OC)c2)c(OC)c1 (centres undefined)
inactive: activation [1] -15.2% | Potency [2] | Potency [3]

CC1=CC(=O)C(=C(C)C)CC2C1CCC2(C)O (centres undefined)
inactive: activation [1] -7.14% | Potency [2] | Potency [3]

CC12CCC(=O)C=C1C(O)CC1C2C(O)CC2(C)C1CC[C@]2(O)C(=O)CO (some centres undefined)
inactive: activation [1] 5.67% | Potency [2] | Potency [3]

CC1(C)C2CCC(CO[C@@H]3O[C@H](CO[C@@H]4OC[C@](O)(CO)[C@H]4O)[C@@H](O)[C@H](O)[C@H]3O)C1C2 (some centres undefined)
inactive: activation [1] -5.34% | Potency [2] | Potency [3]

C/C(=C/C=C\C=C\Cc1cnco1)[C@@H](O)C(C)(C)C(N)=O
inactive: activation [1] -11.5% | Potency [2] | Potency [3]

CN(C)CCn1cc(S(=O)(=O)c2cccc(F)c2)c2cccnc21
inactive: activation [1] -7.16% | Potency [2] | Potency [3]

CC1(C)C2CC(OC3OC(COC4OCC(O)(CO)C4O)C(O)C(O)C3O)C1(C)CC2O (centres undefined)
inactive: activation [1] 1.79% | Potency [2] | Potency [3]

Cc1ccc2c(n1)Oc1ccc(C(C)C(=O)OCC(=O)N(C)C)cc1C2 (centres undefined)
inactive: activation [1] -12.6% and -10.9% | Potency [2] | Potency [3]

C/C(=N\O)c1ccc(OCC(=O)N2CCCCC2)cc1
inactive: activation [1] 3.35% | Potency [2] | Potency [3]

CC(=O)N[C@H]1[C@H](O[C@H]2CC[C@@]3(C)C(CC[C@]4(C)C3CC=C3C5CC(C)(C)CC[C@]5(C(=O)O)[C@H](O)C[C@]34C)C2(C)C)O[C@H](CO[C@@H]2OC[C@H](O)[C@H](O)[C@H]2O[C@@H]2OC[C@@H](O)[C@H](O)[C@H]2O)[C@@H](O)[C@@H]1O (some centres undefined)
inactive: activation [1] -19.1% | Potency [2] | Potency [3]

CC(=O)OC[C@]12[C@H](OC(C)=O)C(=O)[C@@H]3[C@@H](OC(C)=O)[C@@]14O[C@@]3(C)COC(=O)c1cccnc1[C@@H](C)[C@H](C)C(=O)O[C@@H]([C@H](O)[C@@H]2OC(C)=O)[C@]4(C)O
inactive: activation [1] 6.25% | Potency [2] | Potency [3]

CC(C)c1nc(N(C)S(C)(=O)=O)nc(-c2ccc(F)cc2)c1/C=C/[C@@H](O)C[C@@H](O)CC(=O)O
inactive: activation [1] -19% | Potency [2] | Potency [3]

COC(=O)[C@]12C(=O)C(C)=C(O)[C@@]1(C)C(C)=CC1[C@@]34CC[C@@H](OC(C)=O)C(C)(C)C3[C@H](C[C@]12C)OC4=O (some centres undefined)
inactive: activation [1] 2.29% | Potency [2] | Potency [3]
